Here are results for 39 compounds from PubChem BioAssay.

Potency and affinity values are given separately. Calls of active or inactive are those of the source.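 The calls were made as follows: active = a dose-response fit showing signal loss, with half-maximal concentration no higher than twice the top tested dose; inconclusive = flat fit between 30% and 70% signal loss, or poor fit; inactive = the rest.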

The nature of the assay: HepG2 cell cytotoxicity, dose response, cytotoxicity control, cherry-picks, set 2 (AID 687002). The settings on record: HepG2 viability, ATP luminescence (CellTiter-Glo), 48 h; series mostly up to 26 µM. (In general: ATP-based viability assays read luminescence as a measure of living cells.)
Consider `COc1ccc(NC(=O)CSc2ncnc3c2cnn3CCc2ccccc2)cc1`, for which the compound was classed as inactive.
Turning to `O=C(NC(=S)Nc1ccc(N2CCOCC2)cc1)c1cccc([N+](=O)[O-])c1`, the outcome was inactive.
As for `C[C@H]1CN([C@@H](C)CO)C(=O)Cc2cc(NC(=O)C3CC3)ccc2O[C@@H]1CN(C)C(=O)Nc1cccc2ccccc12`, the entry is “inactive”.
Then `COc1ccccc1-c1ccc([C@H]2[C@H](C#N)N(C(=O)C3CC3)[C@H]2CO)cc1`, with “inactive”.
As for `Cc1ccccc1OCC(=O)NC(C)c1ccccc1` (centres undefined), the entry is “inactive”; as for `CO[C@@H]1CN(C)C(=O)c2cc(NC(=O)C3CCOCC3)ccc2OC[C@H](C)NC[C@@H]1C`, “inactive”; as for `COc1ccc(N(C)C(=O)c2cn(CC(C)C)c(=O)c3cc(OC)c(OC)cc23)c(OC)c1`, “inactive”.
For the compound `O=C(Oc1ccc2c3c(c(=O)oc2c1)CCCC3)c1ccco1`, the outcome was inactive.
On to `O=C(CSc1ncnc2c1cnn2-c1ccccc1)NCC1CCCO1` (centres undefined), for which the result was inactive.
For `Cc1cc(C(=O)Nc2cccc3c2O[C@@H](CN(C)S(=O)(=O)c2ccccc2)[C@@H](C)CN([C@@H](C)CO)C3=O)n(C)n1`, the compound was classed as inactive.
For `CC(=O)c1cccc(NC(=S)NC2CCCCCCC2)c1`, the call was inactive.
As for `CCCN1C(=O)C(O)(C2CC(=O)CC(C)(C)O2)c2ccccc21` (centres undefined), the entry is “inactive”.
Then `Cc1cc(OCC(=O)NC(C)c2ccccc2)ccc1[N+](=O)[O-]` (centres undefined), with “inactive”.
Consider `O=C(C[C@@H]1C=C[C@@H](NC(=O)Nc2cc(F)ccc2F)[C@H](CO)O1)NCCCN1CCOCC1`, for which the compound was classed as inactive.
Then `CCc1ccc(C(=O)NC(=S)Nc2ccccc2N2CCOCC2)cc1`, with “inactive”.
Then `CC(C)N1C(=O)C2(OCCCO2)c2cc(Br)ccc21`, with “inactive”.
As for `CC(=O)N[C@H]1CC[C@H](CCNC(=O)C2CCC2)O[C@@H]1CO`, the entry is “inactive”; as for `Cc1ccc2c(C)c(C(=O)N3CCN(Cc4ccccn4)CC3)oc2c1C`, “inactive”; as for `COC(=O)C1=C(C)N(Cc2ccc(F)cc2)C(=S)NC1c1cccc(OC)c1` (centres undefined), “inactive”.
Take `CC12CC3CC(C)(C1)CC(C(=O)NC(=S)N1CCCCC1)(C3)C2`: the call was inactive.
As for `C[C@H](CO)N1C[C@H](C)[C@H](CN(C)Cc2ccc(Cl)c(Cl)c2)Oc2c(NC(=O)Nc3ccccc3)cccc2C1=O`, the entry is “inactive”.
As for `Cc1ccccc1-n1ncc2c(SCC(=O)N3c4ccccc4CC3C)ncnc21` (centres undefined), the entry is “inactive”; as for `CCC(C)(C(=O)Nc1ccccc1C)N(C(=O)CNC(C)=O)c1ccccc1C` (centres undefined), “inactive”; as for `O=C(Nc1ccc(N2CCOCC2)cc1N1CCOCC1)c1cccc([N+](=O)[O-])c1`, “inactive”.
Consider `c1ccc(-n2ncc3c(NCc4ccc5c(c4)OCO5)ncnc32)cc1`, for which the compound was called inactive.
Then `CCC(C)N(C(=O)CSc1ncnc2c1cnn2-c1ccccc1)C1CCS(=O)(=O)C1` (centres undefined), with “inactive”.
As for `O=C(Nc1ccc2ncccc2c1)c1ccccc1`, the entry is “inactive”.
As for `COc1ccc(N2CCN(C(=O)CSc3ncnc4c3cnn4-c3ccccc3C)CC2)cc1`, the entry is “inactive”; as for `CCOC(=O)CNC(=O)CSc1ncnc2c1cnn2-c1ccccc1`, “inactive”; as for `Cc1ccc(/C=C2\SC(=S)N(NS(=O)(=O)c3ccc(C)cc3)C2=O)cc1`, “inactive”.
As for `C[C@@H]1CN([C@H](C)CO)C(=O)CCCn2nncc2CO[C@H]1CN(C)Cc1cccc(C(F)(F)F)c1`, the compound was called inactive.
As for `O=C(COc1ccccc1)NCc1ccc2c(c1)OCO2`, the entry is “inactive”; as for `CC(C)Sc1nc2ncnc(N)c2[nH]1`, “inactive”.
Then `CC(=O)NC12CC3CC(C1)CC(C(=O)NCC(=O)Nc1c(C)cc(C)cc1C)(C3)C2`, with “inactive”.
Take `CO[C@H]1CN(C)C(=O)c2ccc(NC(=O)NC(C)C)cc2OC[C@@H](C)NC[C@H]1C`: the call was inactive.
Then `COc1ccc(CN(C)C[C@@H]2Oc3ccc(NS(C)(=O)=O)cc3CC(=O)N([C@H](C)CO)C[C@H]2C)cc1`, with “inactive”; and `COc1ccc(C2CC(c3cccs3)=NN2C(=O)c2ccco2)cc1OC` (centres undefined), with “inactive”; and `Cc1ccc(OCC(=O)NC(C)c2ccccc2)cc1` (centres undefined), with “inactive”.
Then `O=C(COc1ccc2c(c1)CCC2)NCc1ccc(Cl)cc1`, with “inactive”.
